The whole screen tested about 60,000 compounds, of which about 65 (0.1%) were called active. The call rests on the fitted dose curve; in most records, active means well fitted inhibition curve with a large enough effect; inconclusive means small, poorly fitted or top-dose-only effect; inactive means no such curve, though single readings can be large or run the other way. This excerpt belongs to a sample that is enriched for actives.
Molecular target: Ubiquitin carboxyl-terminal hydrolase 2 (Homo sapiens) (UniProt O75604)
Assay: qHTS Assay for Inhibitors of Ubiquitin-specific Protease USP2a; further: nearly all actives have a fitted effect of over 60% in size
Settings: USP2a enzymatic assay; Potency: qHTS inhibition; series mostly up to 38.3 µM; activity change, negative = inhibition: at the top concentration
Source text: NIH Molecular Libraries Screening Centers Network [MLSCN]
NIH Chemical Genomics Center [NCGC]
PI Name: Nicholson, Ben. Progenra Inc, Malvern, PA
Homeostasis of cellular proteins is maintained through a combination of synthesis and degradation. The pathway that accounts for the majority of protein degradation is the ubiquitin-proteasomal pathway. Ubiquitin (Ub) is highly conserved in all cells and the generation of a multi-Ub chain typically targets proteins for degradation by the proteasome. However, ubiquitination is highly reversible and dynamic. Deubiquitination, the reverse process, is catalyzed through the action of enzymes referred to as isopeptidases or deubiquitinating enzymes (DUBs). This group of enzymes is collectively responsible for maintaining adequate pools of free ubiquitin and regulating the ubiquitination status of cellular proteins. The class of DUBs referred to as the ubiquitin-specific proteases (USP) family functions endoproteolytically to cleave Ub chains from a wide range of protein substrates. USP2a deubiquitinates fatty acid synthase (FASN) which has recently been identified as an emerging oncology target. To identify inhibitors of USP2a a cell-free assay was employed.
The reporter enzyme chosen is phospholipase A2 (PLA2), which has an absolute requirement for a free amino terminus. Thus, fusion of a UBL to the N-terminus of PLA2 inactivates PLA2. When the UBL-PLA2 reporter enzyme is cleaved by USP2, the activated reporter can subsequently act on its substrate, which is the commercially available NBD C6-HPC (Invitrogen). Thus, this coupled assay gives a fluorescent read-out, which is generated through the cleavage of the PLA2 reporter enzyme. The assay, developed by Progenra, Inc. uses Ub-PLA2 and USP2a at near equal and low (nM) amounts and has been licensed for sale by LifeSensors, Inc. as the Ub-IsoPro1 kit.
NCGC Assay Protocol Summary:
The assay buffer, prepared fresh at the day of the assay, contains 20mM Tris-HCl pH 8.0, 2mM CaCl2, 2mM beta-Mercaptoethanol, 0.1% DMSO. 3ul of 40nM (20nM final) USP2 core, which is stored on ice, is dispensed into a medium-binding black solid Kalypsys 1,536 well plate using the Kalypsys dispenser. The assay plate is then pinned with 23nL compound with the Kalypsys pintool in columns 5-48. The controls are pinned as follows: column 1&2 two-fold dilutions of 2M NEM in duplicate; column 3 DMSO; column 4 2M NEM (final concentration 38.2mM). The assay plate is incubated at RT for 30min. Subsequently, 3uL of 40nM (20nM final) Ub-PLA2 and 40uM (20uM final) NBD C6-HPC (stored on ice and protected from light) were dispensed into the plate using the Kalypsys dispenser. Plates were read immediately (0 Hour) on an Envision (Perkin Elmer) plate reader using the following wavelengths Ex 460nm /Em 535nm. Then, the assay plates were incubated for 2.5 hours and read again on the Envision using the same settings
Data were normalized to the to AC100 inhibition (NEM). Concentration-response curves were fitted to the normalized data and the concentration-response curves were then classified based on curve quality (r2), response magnitude and degree of measured activity. The time zero reading was used to flag fluorescence artifacts.
Keywords: ubiquitination, deubiquitination, proteases, profluorescent, MLSMR, MLSCN, NIH Roadmap, qHTS, NCGC
Potency means the concentration at half of the fitted maximal effect.

Ubiquitin carboxyl-terminal hydrolase 2 (Homo sapiens), sequence (O75604 whole entry, looked up): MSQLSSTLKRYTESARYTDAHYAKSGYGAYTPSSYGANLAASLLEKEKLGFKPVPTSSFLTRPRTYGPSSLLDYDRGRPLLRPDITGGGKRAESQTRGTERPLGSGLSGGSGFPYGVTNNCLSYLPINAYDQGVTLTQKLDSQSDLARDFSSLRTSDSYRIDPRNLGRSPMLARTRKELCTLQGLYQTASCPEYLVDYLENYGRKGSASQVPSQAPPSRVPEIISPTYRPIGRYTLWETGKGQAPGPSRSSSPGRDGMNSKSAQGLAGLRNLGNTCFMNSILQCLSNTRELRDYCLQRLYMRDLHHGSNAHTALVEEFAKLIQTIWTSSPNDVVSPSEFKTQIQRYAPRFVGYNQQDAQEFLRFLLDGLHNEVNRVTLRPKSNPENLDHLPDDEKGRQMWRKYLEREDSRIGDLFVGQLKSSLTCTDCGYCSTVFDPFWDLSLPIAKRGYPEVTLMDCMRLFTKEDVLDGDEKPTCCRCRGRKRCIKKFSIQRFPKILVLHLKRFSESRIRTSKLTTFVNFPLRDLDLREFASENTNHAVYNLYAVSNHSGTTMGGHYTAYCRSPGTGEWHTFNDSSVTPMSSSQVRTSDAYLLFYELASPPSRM

Question: `Clc1ccc(C(c2ccc(Cl)cc2)n2cc[n+](C[C@@H](OCc3ccc(Cl)cc3Cl)c3ccc(Cl)cc3Cl)c2)cc1` was tested. Which Potency did it give?
Answer: 25.1 µM (active)

Question: For `C=CCSSCC=C`, which “activity change, negative = inhibition” value is on record?
Answer: -4.04% (inactive)

Question: Which “activity change, negative = inhibition” value does the source give for `COC1CC(OC2CC[C@@]3(C=O)C4CC[C@]5(C)C(C6=CC(=O)OC6)CC[C@@]5(O)C4CC[C@]3(O)C2)OC(C)C1O` (stereo not given in full) here?
Answer: 0.885% (inactive)

Question: With `COc1ccc(C2Oc3c(I)c(OC)cc(OC)c3CC2O)cc1OC` (stereo not given) as the compound, how does the “activity change, negative = inhibition” value read?
Answer: 2.52% (inactive)

Question: How did the “activity change, negative = inhibition” value turn out when `COc1cc2c(cc1OC)[C@@H]1C(=O)c3ccc(O)c(CC=C(C)C)c3OC1CO2` (stereo not given in full) was run?
Answer: -10.3% (inactive)
